Bioassay records: PubChem, several laboratories
In the library only some 27% were active in any assay of this set; here they are far more common.
CYP2C9 act = CYP2C9 (human) activation; P11712; recombinant CYP2C9, luciferin-H conversion, luminescence; active compounds read high; factor 1 = untreated enzyme, 0 = blocked; activation factor at 5 µM; hit rate 1.4% among 96,000;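 active means activation factor of 2 or more for CYP2C9 at a 5 µM dose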;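 further: 0 = sulfaphenazole-blocked wells and 1 = vehicle-only wells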
CYP2C19 inh = inhibitors of human CYP2C19. P33261. CYP2C19 Supersomes, luciferin-H EGE luminescence, 30 min. inhibition, % at 5 µM. hit rate 21% among 96,000;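 active means CYP2C19 inhibition above a set limit at 5 µM in the primary screen, cut at about 50% in these data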;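 further: plate controls were negative control wells for no effect and 2.5 mM tranylcypromine positive control for full effect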
Target sequence (P33261 whole entry, looked up): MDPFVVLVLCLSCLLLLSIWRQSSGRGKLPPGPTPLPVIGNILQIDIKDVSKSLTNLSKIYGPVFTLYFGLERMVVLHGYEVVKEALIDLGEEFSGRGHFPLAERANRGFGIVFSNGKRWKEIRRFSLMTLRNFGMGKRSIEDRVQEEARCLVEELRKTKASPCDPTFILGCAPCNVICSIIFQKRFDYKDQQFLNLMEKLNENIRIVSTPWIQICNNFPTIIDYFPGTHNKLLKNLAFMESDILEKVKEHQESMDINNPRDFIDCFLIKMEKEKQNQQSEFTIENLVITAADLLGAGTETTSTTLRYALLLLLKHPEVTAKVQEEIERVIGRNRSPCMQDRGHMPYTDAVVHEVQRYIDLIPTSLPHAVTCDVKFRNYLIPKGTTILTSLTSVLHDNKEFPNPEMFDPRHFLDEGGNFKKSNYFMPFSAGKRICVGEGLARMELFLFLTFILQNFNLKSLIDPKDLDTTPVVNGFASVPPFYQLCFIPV
CYP2C9 inhib = blocks human cytochrome P450 2C9. P11712. CYP2C9 Supersomes, luciferin-H conversion, luminescence. inhibition, % at 5 µM. hit rate 20% among 96,000;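 active means blocking of liver enzyme CYP2C9 beyond about 50% at 5 µM, limit read from the data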
CYP2C19 act = increases human CYP2C19 enzyme activity | activation factor at 5 µM | 96,000 tested, under 10 active | P33261 | recombinant CYP2C19, luciferin-H EGE luminescence; active compounds read high; 0 = fully inhibited enzyme, 1 = untreated enzyme | AID 1025;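 active means activation factor of at least 2 at 5 µM in the primary screen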;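 further: 0 = wells with 2.5 mM tranylcypromine and 1 = vehicle-only wells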
Cav3 T inh = blocks human Cav3.2 T-type calcium channel | O95180 | Cav3.2-expressing cells, Fluo-4 calcium fluorescence FDSS; active compounds read low | B-score at 10 µM | hit rate 4% among 100,000 | AID 449739;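 active means single-dose well whose peak fluorescence ratio is a statistical outlier from its plate by either plate-standardised score or position-corrected B-score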
An asterisk follows results filed as active; x = no result shown.

SMILES	CYP2C9 act	CYP2C19 inh	CYP2C9 inhib	CYP2C19 act	Cav3 T inh
CCN(CC)Cc1c(O)ccc2c(-c3ccccc3)cc(=O)oc12	1.1	10	-10	0.9	1.1e-05
Cc1ccc(S(=O)(=O)CCSc2nc(C)cc(C(F)(F)F)c2C#N)cc1	x	x	x	x	-1.4
COC(C/C=C/[C@@H](O)[C@@H](C)OCc1ccccc1)OC	x	x	x	x	-0.12
O=C(CSc1nnc(-c2ccco2)o1)N1CCOCC1	1.1	-2	-9	1	-0.62
Cc1cc(/C=N/n2cnnc2)c(C)n1-c1cc(Cl)ccc1Cl	0.2	100*	79*	0	-1.1
Cc1csc(C2=C(O)CN(c3ccc4c(c3)OCCOCCOCCOCCO4)C2=N)n1	1	3	3	1	0.15
Cc1ccc(C)c(-c2nn(-c3cc(N4CCN(CCO)CC4)ccc3[N+](=O)[O-])c(=O)c3ccccc23)c1	0.5	17	45	0.8	1.1
CCN1C(=O)C(O)(CC(=O)c2ccc(-n3cccc3)cc2)c2ccccc21 (stereo not given)	x	x	x	x	-1.4
N#Cc1c(-c2ccc3c(c2)OCO3)ccn2nc(-c3cccc(C(F)(F)F)c3)nc12	0.9	38	10	0.6	-1.9
Cc1ccc(N(C)C(=O)c2ccc3c(Cl)c4c(nc3c2)CCC4)cc1C	x	x	x	x	-5.5*
COc1ccccc1CN(Cc1cc2cc(C)ccc2[nH]c1=O)Cc1nnnn1Cc1ccco1	0	99*	98*	0	-4.4*
O=C(CCN1CCN(CC(=O)Nc2ccccc2F)CC1)Nc1ccccc1F	0.6	74*	43	0.3	1.3
CCOC(=O)C(C(=O)OCC)c1cc(Br)c2noc3c2c1C(=O)c1ccccc1-3	0.7	22	32	0.8	-5.5*
O=C(Cc1ccc(-c2ccccc2)cc1)NCCN1CCOCC1	0.6	72*	42	0.3	0.25
O=S(=O)(Nc1ccccc1F)c1ccc2nsnc2c1	0.6	63*	38	0.4	0.054
COc1ccc(NC(=O)c2ccc(-n3cccn3)nc2)c(OC)c1	1	1	2	1	0.43
CCOC(=O)C1=C(C)OC(N)=C(C(=O)OCC)C1c1cccnc1 (stereo not given)	0	92*	96*	0.1	0.26
Cn1c(C(=O)NCCCN2CCOCC2)cc2c(=O)n(C)c3ccccc3c21	0.9	14	6	0.9	0.035
O=C(CCC1CCCC1)N1CCN(C(=O)COc2ccccc2)CC1	1	-5	-3	1.1	x
CC1CCN(S(=O)(=O)c2ccc(S(=O)(=O)N3CCN4CCCC4C3)cc2)CC1 (stereo not given)	0.9	14	12	0.9	x
COC(=O)C1=C(C)N(Cc2ccc(C)cc2)C(=O)/C1=C\c1ccc(O)c(OC)c1	0.1	52*	92*	0.5	0.61
COc1cccc(C(=O)OCn2nnc3ccccc3c2=O)c1	0.9	81*	12	0.2	0.5
CC1CC(C)CN(CCCNC(=O)c2csc3c2CCCC3)C1 (stereo not given)	0.9	24	14	0.8	-1.1
O=C(Cn1nnc(-c2ccccc2NC(=O)c2ccco2)n1)NC1CCCCC1	0.4	26	64*	0.7	0.049
Cc1ccc(S(=O)(=O)c2c(C)nn(C(C)(C)C)c2OC(=O)C(C)(C)C)cc1	0.7	0	33	1	x
SMILES	CYP2C9 act	CYP2C19 inh	CYP2C9 inhib	CYP2C19 act	Cav3 T inh
O=[N+]([O-])c1ccc(NC(=S)NCCc2ccc(Cl)cc2)cc1	0.6	12	39	0.9	-0.32
Cc1cc2c(cc1C)CSC(c1ccccc1OC(=O)C(C)(C)C)SC2	0.5	27	52*	0.7	x
CSc1ccccc1NC(=O)CSCc1ccc(Br)cc1	0.9	17	13	0.8	x
CCOC(=O)C(NCc1ccc2c(c1)OCO2)(NC(=O)CC)C(F)(F)F (stereo not given)	0.1	97*	88*	0	-0.0099
CC(Sc1nnc(C2CCCCC2)n1N)C(=O)NCc1ccc2c(c1)OCO2 (stereo not given)	0.7	32	31	0.7	-0.73
CCC/C(O)=N\S(=O)(=O)c1ccc(N=NN(C)C)cc1	x	x	x	x	-0.0062
O=[N+]([O-])c1cc(/C=N\Nc2nccs2)ccc1O	0.7	42	34	0.6	x
CC(NC(=O)CN1C(=O)COc2ccccc21)c1ccccc1 (stereo not given)	2.2*	89*	-116	0.1	0.022
COC(=O)c1cc2ccsc2n1Cc1nc(-c2cccc(Cl)c2)oc1C	0	52*	99*	0.5	-0.99
C=CCNC(=O)c1ccc(-c2nc(-c3ccc(Cl)c(Cl)c3)cs2)cc1	0.8	24	15	0.8	0.76
O=C(c1ccc(Br)s1)N1CCN(c2ncccn2)CC1	0.2	98*	80*	0	-0.66
O=C(CSc1nnc(-c2ccccn2)n1Cc1ccco1)c1ccc(Cl)cc1	0.3	27	71*	0.7	-5*
COc1cc(C2NC(=O)NC(C)=C2C(=O)OC2CCCCC2)cc(Br)c1O (stereo not given)	0	79*	96*	0.2	-1.4
O=C(c1ccco1)c1nnn(Cc2ccccc2)c1-c1ccccc1	0.5	13	54*	0.9	-2.7
OCCOCCNc1ncnc2sc(-c3ccccc3)cc12	0.4	64*	59*	0.4	1.9
CCOc1ccc(C(C)=O)cc1N1C(=O)C2C3C=CC(C3)C2C1=O (stereo not given)	1	1	-5	1	0.19
CCN(CC)CCNc1nc2c(c(=O)n(C)c(=O)n2C)n1C/C=C(/C)Cl	1	-2	0	1	0.71
O=C1C2C3C=CC(C3)C2C(=O)N1c1ccc(Cc2ccncc2)cc1 (stereo not given)	0.2	71*	80*	0.3	-0.027
COC(=O)c1ccc(C(NC(=O)OCc2ccccc2)/C(F)=C/[C@@H](C)C(=O)NCc2ccc(OC)c(OC)c2)cc1 (stereo not given in full)	x	x	x	x	-1.3
CCCN(c1nc(C)cc(OC)n1)S(=O)(=O)c1ccccc1	x	x	x	x	-4.7*
COc1ccc(CNC(=O)c2cc3c(=O)n4ccccc4nc3n(Cc3cccnc3)c2=N)cc1	1	4	5	1	-0.002
C=CCN1c2ccccc2[C@]23C[C@@H](C(=O)OC)N(C(=O)NCCC)C2=NC(C(=O)OC)=C(C(=O)OC)[C@H]13	x	x	x	x	-1.9
COc1ccc(C2C=C(c3ccc(Br)s3)Nc3ncnn32)cc1OC (stereo not given)	0.5	98*	50*	0	-8.7*
O=C(COC(=O)[C@@H]1CCCN1C(=O)c1cccs1)NCCc1ccccc1	0.8	60*	19	0.4	0.3
COc1ccc(C2=Nn3c(nnc3-c3ccccc3OC)SC2)cc1OC	0.5	65*	53*	0.4	-0.1
O=C1CC(N2CCN(C/C=C/c3ccccc3)CC2)C(=O)N1Cc1cccs1 (stereo not given)	0.6	55*	36	0.4	-0.32
CC(=O)C(C)Oc1ccc2c3c(c(=O)oc2c1)CCCC3 (stereo not given)	0.8	18	18	0.8	0.54
COc1ccccc1N1CCN(CC(=O)c2c(C)[nH]c3cc(C)ccc23)CC1	1	62*	4	0.4	-4.2*
Cc1oc(-c2cccs2)nc1CS(=O)CC(=O)NCCCN1CC(C)CC(C)C1 (stereo not given)	0.3	3	69*	1	-0.48
